# Assay results: article PMC11062922 (Nature Chemical Biology, 2023)
# Where two headings read alike, the source gives them in different places.
# Experiments:
# Design in all cases: species or system human, MV4-11 + K-562 + COLO205 + SK-N-BE2 + OVCAR-8
# CDKL5 = conditions: read-out: apparent Kd; compound concentrations: 100 nM and 1000 nM (sheet 'Samples'), CATDS: 2.6362691965297801E-2; n = 1
# DYRK1A = conditions: read-out: apparent Kd, compound concentrations: 100 nM and 1000 nM (sheet 'Samples'), n = 1
# PTK2 = conditions: read-out: apparent Kd, n = 1
# CDK7 = conditions: read-out: apparent Kd; compound concentrations:100 nM and 1000 nM (sheet 'Samples'); n = 1
# ERCC2 = conditions: read-out: apparent Kd; compound concentrations:100 nM and 1000 nM (sheet 'Samples'); n = 1
# FER = conditions: read-out: apparent Kd, n = 1
# MARK4 = conditions: read-out: apparent Kd, n = 1
# PLK4 = conditions: read-out: apparent Kd, n = 1
# PRKAA1 = conditions: read-out: apparent Kd, n = 1
# PRKCQ = conditions: read-out: apparent Kd, n = 1
# PTK2B = conditions: read-out: apparent Kd, n = 1
# RPS6KA6 = conditions: read-out: apparent Kd, n = 1
# STK10 = conditions: read-out: apparent Kd, n = 1
# TNK2 = conditions: read-out: apparent Kd; compound concentrations:100 nM and 1000 nM (sheet 'Samples'); n = 1
# FLT3 = conditions: read-out: apparent Kd, n = 1
# LATS1 = conditions: read-out: apparent Kd, n = 1
# MYLK3 = conditions: read-out: apparent Kd, n = 1
# PRKCD = conditions: read-out: apparent Kd, n = 1
# PRKD2 = conditions: read-out: apparent Kd, n = 1
# PRKD3 = conditions: read-out: apparent Kd, n = 1
# [1] = compound concentrations:100 nM and 1000 nM (sheet 'Samples')
structure (smiles),measurement,setting,value
Cl.Cl.NC(CNC(=O)c1cc(Br)c(-c2ccnc3[nH]ccc23)s1)c1ccccc1.NC(CNC(=O)c1cc(Br)c(-c2ccnc3[nH]ccc23)s1)c1ccccc1 (stereo not drawn) [GSK1322949A],potency estimated from few doses,CDKL5,1670 nM
same,potency estimated from few doses,DYRK1A; CATDS: 2.3831773073254899E-2,2230 nM
same,potency estimated from few doses,"PTK2; compound concentrations: 100 nM and 1000 nM (sheet 'Samples'), CATDS: 3.2827232082793402E-2",993 nM
CS(=O)(=O)CCn1c(=O)c(Oc2ccc(F)cc2F)cc2cnc(NC3CCOCC3)nc21 [RO5027956-000],potency estimated from few doses,CDK7,349 nM
same,potency estimated from few doses,ERCC2,317 nM
same,potency estimated from few doses,FER; [1],431 nM
same,potency estimated from few doses,MARK4; [1],1950 nM
same,potency estimated from few doses,PLK4; [1],568 nM
same,potency estimated from few doses,PRKAA1; [1],1210 nM
same,potency estimated from few doses,PRKCQ; [1],998 nM
same,potency estimated from few doses,PTK2B; [1],417 nM
same,potency estimated from few doses,PTK2; [1],814 nM
same,potency estimated from few doses,RPS6KA6; [1],506 nM
same,potency estimated from few doses,STK10; [1],2320 nM
same,potency estimated from few doses,TNK2,521 nM
O=C(O)C(F)(F)F.O=C(O)C(F)(F)F.O=c1[nH]ccc2nc(N[C@@H]3CCCNC3)nc(Nc3ccc(S(=O)(=O)N4CCOCC4)cc3)c12.O=c1[nH]ccc2nc(N[C@@H]3CCCNC3)nc(Nc3ccc(S(=O)(=O)N4CCOCC4)cc3)c12 [GSK2177277A],potency estimated from few doses,"FER; compound concentrations: 100 nM and 1000 nM (sheet 'Samples'), CATDS: 8.2739447120601401E-3",507 nM
same,potency estimated from few doses,"FLT3; compound concentrations: 100 nM and 1000 nM (sheet 'Samples'), CATDS: 9.0751024069003396E-3",370 nM
same,potency estimated from few doses,"LATS1; compound concentrations: 100 nM and 1000 nM (sheet 'Samples'), CATDS: 1.48300039917603E-2",99 nM
same,potency estimated from few doses,"MARK4; compound concentrations: 100 nM and 1000 nM (sheet 'Samples'), CATDS: 1.7623267984443299E-2",68 nM
same,potency estimated from few doses,"MYLK3; compound concentrations: 100 nM and 1000 nM (sheet 'Samples'), CATDS: 7.6821350503620796E-3",670 nM
same,potency estimated from few doses,"PLK4; compound concentrations: 100 nM and 1000 nM (sheet 'Samples'), CATDS: 9.3439650172966598E-3",337 nM
same,potency estimated from few doses,"PRKAA1; compound concentrations: 100 nM and 1000 nM (sheet 'Samples'), CATDS: 9.2771532951669705E-3",345 nM
same,potency estimated from few doses,"PRKCD; compound concentrations: 100 nM and 1000 nM (sheet 'Samples'), CATDS: 1.08121865447726E-2",219 nM
same,potency estimated from few doses,"PRKCQ; compound concentrations: 100 nM and 1000 nM (sheet 'Samples'), CATDS: 6.3096913927369299E-3",1710 nM
same,potency estimated from few doses,"PRKD2; compound concentrations: 100 nM and 1000 nM (sheet 'Samples'), CATDS: 1.40829388038229E-2",112 nM
same,potency estimated from few doses,"PRKD3; compound concentrations: 100 nM and 1000 nM (sheet 'Samples'), CATDS: 1.7898299297347601E-2",65.9 nM
same,potency estimated from few doses,"PTK2B; compound concentrations: 100 nM and 1000 nM (sheet 'Samples'), CATDS: 2.4807788404782798E-2",35.2 nM
same,potency estimated from few doses,"PTK2; compound concentrations: 100 nM and 1000 nM (sheet 'Samples'), CATDS: 7.5985318000446602E-3",700 nM
same,potency estimated from few doses,"RPS6KA6; compound concentrations: 100 nM and 1000 nM (sheet 'Samples'), CATDS: 8.3254992837084908E-3",496 nM
same,potency estimated from few doses,"STK10; compound concentrations: 100 nM and 1000 nM (sheet 'Samples'), CATDS: 9.0871108796095092E-3",369 nM
CCn1c(-c2nonc2N)nc2c(C#CC(C)(C)O)nc(O[C@@H](CN)c3ccccc3)cc21.O=C(O)C(F)(F)F [GSK1007102B],potency estimated from few doses,LATS1; [1],23.2 nM
same,potency estimated from few doses,MARK4; [1],768 nM
same,potency estimated from few doses,PRKAA1; [1],917 nM
same,potency estimated from few doses,PRKCD; [1],173 nM
same,potency estimated from few doses,PRKCQ; [1],71.9 nM
NCC(NC(=O)c1cc(-c2cn[nH]c2)c(-c2ccnc3[nH]ccc23)s1)c1ccccc1.NCC(NC(=O)c1cc(-c2cn[nH]c2)c(-c2ccnc3[nH]ccc23)s1)c1ccccc1.O=C(O)C(F)(F)F.O=C(O)C(F)(F)F (stereo not drawn) [GSK1325775A],potency estimated from few doses,"PRKCD; compound concentrations: 100 nM and 1000 nM (sheet 'Samples'), CATDS: 4.2478831197515603E-2",712 nM
same,potency estimated from few doses,"PRKCQ; compound concentrations: 100 nM and 1000 nM (sheet 'Samples'), CATDS: 3.02069836024773E-2",2040 nM
O=C1N=C(NCc2cccs2)O/C1=C\c1ccc2ncccc2c1 [RO4624208-000],potency estimated from few doses,DYRK1A; CATDS: 0.15601694862230001,53.8 nM
CN(C)CCNC(=O)Nc1ccc(N(C)c2ccnc(Nc3ccc(CS(C)(=O)=O)cc3)n2)cc1.Cl [GW830900A],potency estimated from few doses,FLT3; [1],39.9 nM
Cc1cccc(Nc2nc(N[C@H]3CCNC3)ncc2C(N)=O)c1.Cl [GSK2197149A],potency estimated from few doses,FLT3; [1],1070 nM
same,potency estimated from few doses,MYLK3; [1],2040 nM
same,potency estimated from few doses,PRKD2; [1],1170 nM
same,potency estimated from few doses,PRKD3; [1],1890 nM
CN(c1ccc(NC(=O)NCCN2CCOCC2)cc1)c1ccnc(Nc2ccc(CS(C)(=O)=O)cc2)n1.Cl [GW830365A],potency estimated from few doses,"FLT3; compound concentrations: 100 nM and 1000 nM (sheet 'Samples'), CATDS: 0.17522141736576",107 nM
same,potency estimated from few doses,"PLK4; compound concentrations: 100 nM and 1000 nM (sheet 'Samples'), CATDS: 4.9779081320457601E-2",1320 nM
c1ccc(-c2n[nH]cc2Nc2ccnc3ccccc23)nc1 [GW694077X],potency estimated from few doses,DYRK1A; CATDS: 7.5630271191524906E-2,80.3 nM
same,potency estimated from few doses,"PRKD2; compound concentrations: 100 nM and 1000 nM (sheet 'Samples'), CATDS: 7.8874466930765497E-2",74 nM
same,potency estimated from few doses,"PRKD3; compound concentrations: 100 nM and 1000 nM (sheet 'Samples'), CATDS: 6.6484920518239093E-2",104 nM
CNc1cc(-c2ccc3c(N)n[nH]c3c2)nc(N)n1 [GSK2224810A],potency estimated from few doses,MYLK3; [1],457 nM
same,potency estimated from few doses,RPS6KA6; [1],899 nM
O=C(O)C(F)(F)F.O=c1[nH]ccc2nc(N[C@@H]3CCNC3)nc(Nc3cc(Cl)cc(Cl)c3)c12 [GSK2188764A],potency estimated from few doses,MARK4; [1],122 nM
same,potency estimated from few doses,MYLK3; [1],184 nM
same,potency estimated from few doses,PRKAA1; [1],799 nM
same,potency estimated from few doses,PRKCD; [1],222 nM
same,potency estimated from few doses,PRKCQ; [1],2080 nM
same,potency estimated from few doses,PRKD2; [1],1300 nM
same,potency estimated from few doses,PRKD3; [1],1470 nM
same,potency estimated from few doses,PTK2B; [1],46.7 nM
same,potency estimated from few doses,RPS6KA6; [1],618 nM
same,potency estimated from few doses,STK10; [1],992 nM
